According to PubChem BioAssay (EPA / NIEHS):
Records with an inconclusive call do not appear. Calls of active or inactive are those of the source. Rule for the calls, unless noted: active = hit-call score of the fitted dose curve at least 0.9, where 1 is the maximum; inactive = score below 0.9.

Assays:
[1] = target: Estrogen receptor (Homo sapiens) (UniProt P03372); experiment: CCTE_Deisenroth_AIME_384WELL_LUC_Active: CCTE's 384-well Estrogen Receptor Transactivation Assay with AIME metabolic competence (ERTA luciferase; metabolism positive), Deisenroth Lab (AID 2284030; active = hit-call score of the fitted dose curve at least 0.9, where 1 is the maximum)
Chain of Estrogen receptor (Homo sapiens) (P03372 whole entry, looked up): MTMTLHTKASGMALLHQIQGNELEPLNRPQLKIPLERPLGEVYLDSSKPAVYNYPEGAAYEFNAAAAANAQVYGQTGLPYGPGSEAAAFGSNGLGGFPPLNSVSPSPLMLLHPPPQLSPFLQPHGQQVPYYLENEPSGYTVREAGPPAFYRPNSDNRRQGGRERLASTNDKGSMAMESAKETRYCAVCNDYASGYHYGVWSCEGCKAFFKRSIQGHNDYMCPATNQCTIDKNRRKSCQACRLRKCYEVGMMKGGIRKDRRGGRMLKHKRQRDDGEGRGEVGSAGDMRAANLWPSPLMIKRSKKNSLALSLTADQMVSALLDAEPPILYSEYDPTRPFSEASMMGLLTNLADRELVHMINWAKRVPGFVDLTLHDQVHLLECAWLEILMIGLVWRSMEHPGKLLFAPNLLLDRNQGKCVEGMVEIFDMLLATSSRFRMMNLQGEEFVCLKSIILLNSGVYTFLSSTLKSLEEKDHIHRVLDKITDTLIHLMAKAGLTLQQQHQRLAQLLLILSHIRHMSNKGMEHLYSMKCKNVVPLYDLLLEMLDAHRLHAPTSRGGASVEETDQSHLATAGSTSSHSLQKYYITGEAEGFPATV
Procedure, shortened: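 AIME metabolism-positive mode: chemicals 0.002 - 200 uM, 2 h with alginate-bound PB/BNF-induced rat S9 → medium to VM7Luc4E2 ERTA, 24 h → luciferase. Positive fit vs 17beta-estradiol; n=4 typical.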

[2] = CCTE_Deisenroth_AIME_384WELL_CTox_Active: Cytotoxicity Assessment (CTOX) in CCTE's 384-well Estrogen Receptor Transactivation Assay with AIME metabolic competence (metabolism positive), Deisenroth Lab (AID 2284037; active = hit-call score of the fitted dose curve at least 0.9, where 1 is the maximum;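 note: chemicals first conditioned 2 h by alginate-bound induced rat liver S9 before cells; activity means signal loss indicating cell death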)
Procedure, shortened: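 VM7Luc4E2 breast cells received medium pre-incubated 2 h with chemical over alginate microspheres holding induced male Sprague Dawley rat liver S9; viability read 24 h later by protease-substrate fluorescence. Loss of signal, bidirectional fit, 0.002–200 uM.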

[3] = target: Estrogen receptor (Homo sapiens) (UniProt P03372); experiment: CCTE_Deisenroth_AIME_384WELL_LUC_Inactive: CCTE's 384-well Estrogen Receptor Transactivation Assay without AIME metabolic competence (ERTA luciferase; metabolism negative), Deisenroth Lab (AID 2284038; active = hit-call score of the fitted dose curve at least 0.9, where 1 is the maximum;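 note: hits raise estrogen receptor luciferase signal so potencies reflect agonists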)
Procedure, shortened: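 Metabolism-negative mode: chemicals (10-point, 0.002–200 uM) held 2 h with alginate-water microspheres, then conditioned medium applied to VM7Luc4E2 cells for 24 h. Luciferase induction referenced to 17beta-estradiol.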

[4] = CCTE_Deisenroth_AIME_384WELL_CTox_Inactive: Cytotoxicity Assessment (CTOX) in CCTE's 384-well Estrogen Receptor Transactivation Assay without AIME metabolic competence (metabolism negative), Deisenroth Lab (AID 2284039; active = hit-call score of the fitted dose curve at least 0.9, where 1 is the maximum;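 note: cell viability via live-cell protease substrate cleaved to fluorescent probe; cells exposed 24 h to medium preincubated 2 h with alginate-water beads without S9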)
Procedure, shortened: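 VM7Luc4E2 cells, metabolism-negative arm: test chemicals (0.002–200 uM, 10 points) pre-incubated 2 h with alginate-water microspheres, then medium transferred to cells for 24 h. Viability read as protease-substrate cleavage to fluorescent probe; loss-of-signal, bidirectional fitting.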

[5] = CCTE_Shafer_MEA_acute_burst_number: CCTE's Neural Acute Assay for Single-Electrode Bursts, Shafer Lab (AID 2284013)
Procedure, shortened: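 Rat cortical cultures, DIV 13/15; 40 min baseline, then 40 min with compound 0.03-40 uM, 37 C. Spikes: 300-5000 Hz band-pass, threshold 8x rms noise. Readout = % change in single-electrode bursts vs baseline, loss-of-signal fit.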

[6] = CCTE_Shafer_MEA_acute_per_burst_spike_number_mean: CCTE's Neural Acute Assay for Average Number of Spikes Per Burst, Shafer Lab (AID 2284015);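 note: hits are decreases in mean spikes per burst versus baseline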
Procedure, shortened: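 Rat primary cortical neurons on 48-well MEAs (DIV 13 or 15) were treated with 0.03-40 uM compound at 37 C. Mean spikes per burst over 40 min were recorded before and after exposure and expressed as percent change from baseline, relative to DMSO.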

[7] = CCTE_Shafer_MEA_acute_interburst_interval_mean: CCTE's Neural Acute Assay for Mean Interburst Interval, Shafer Lab (AID 2284016);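 note: percent change of mean interburst interval versus each well's own pre-dose baseline; curves fitted for decrease in interburst interval relative to DMSO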
Procedure, shortened: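 Rat primary cortical neurons on 48-well MEAs at DIV 13 or 15 were exposed acutely to 0.03-40 uM. Spikes detected at 8x rms noise, 37 C. Mean interburst interval from 40 min recordings expressed as percent change from 40 min pre-treatment baseline.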

[8] = CCTE_Shafer_MEA_acute_burst_percentage_mean: CCTE's Neural Acute Assay for Percentage of Spikes in a Burst, Shafer Lab (AID 2284017)
Procedure, shortened: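 Primary rat cortical neurons on 48-well MEA plates, treated on DIV 13 or 15 at 0.03-40 uM. Spikes detected at 8x rms noise at 37C; percent change from 40-min baseline to 40-min post-dose recording, fitted versus DMSO.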

[9] = CCTE_Shafer_MEA_acute_burst_percentage_std: CCTE's Neural Acute Assay for Standard Deviation of Burst Percentage, Shafer Lab (AID 2284018);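 note: fitted in the negative direction so actives lower burst percentage SD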
Procedure, shortened: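 Primary rat cortical neurons on 16-electrode MEA wells were recorded 40 min at baseline (DIV 13 or 15), then 40 min after compound (0.03-40 uM), at 37 C. Well value is SD across electrodes of spikes-in-bursts/total spikes; endpoint is percent change, DMSO-referenced.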

[10] = CCTE_Shafer_MEA_acute_per_network_burst_spike_number_mean: CCTE's Neural Acute Assay for Average Number of Spikes in a Network Burst, Shafer Lab (AID 2284019)
Procedure, shortened: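 Primary rat cortical neurons on 16-electrode MEA wells, DIV 13 or 15, 37 C; 40-min baseline then 40-min recording with compound (0.03-40 uM). Spikes per network burst (total spikes/number of bursts) expressed as percent change from baseline, DMSO reference.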

[11] = CCTE_Shafer_MEA_acute_per_network_burst_spike_number_std: CCTE's Neural Acute Assay for Standard Deviation of Number of Spikes in a Network Burst, Shafer Lab (AID 2284020);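 note: fitted for decrease in spike-number SD versus DMSO so actives lower it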
Procedure, shortened: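 Primary rat cortical neurons on 48-well MEAs (16 electrodes/well) recorded at DIV 13 or 15: 40-min baseline, then 40 min with compound (0.03-40 uM), 37 C. Value is percent change in SD of spikes per network burst, relative to DMSO.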

[12] = CCTE_Shafer_MEA_acute_per_network_burst_electrodes_number_mean: CCTE's Neural Acute Assay for Mean Number of Electrodes in a Network Burst, Shafer Lab (AID 2284021);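 note: curves fitted for decreases only so hits reduce electrodes per burst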
Procedure, shortened: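 Primary rat cortical networks, mwMEA, 37 C. 20 min stabilization, 40 min baseline, compound 0.03-40 uM, 40 min re-record. Wells need >=10 active electrodes; percent change per well, negative fitting direction.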

[13] = CCTE_Shafer_MEA_acute_network_burst_percentage: CCTE's Neural Acute Assay for Percentage of Network Bursts, Shafer Lab (AID 2284022);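 note: curves fitted for loss so actives lower network burst percentage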
Procedure, shortened: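 Readout is the fraction of spikes falling in network bursts, expressed as per-well percent change from a 40-min pre-exposure baseline. Primary rat cortical neurons on MEA were exposed to 0.03-40 uM compound on DIV 13 or 15 and recorded for 40 min at 37 C.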

[14] = CCTE_Shafer_MEA_acute_cross_correlation_area: CCTE's Neural Acute Assay for Area of Cross Correlation, Shafer Lab (AID 2284024);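 note: area under pooled inter-electrode spike cross-correlation near zero lag as percent change from own baseline; curves fitted for loss of cross-correlation area so actives lower synchrony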
Procedure, shortened: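 Plates equilibrated 20 min at 37 C, then 40 min baseline was recorded, compound was added (0.03-40 uM), and a further 40 min was recorded. Wells needed ≥10 active electrodes (≥5 spikes/min) on exposure day.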

[15] = CCTE_Shafer_MEA_acute_cross_correlation_HWHM: CCTE's Neural Acute Assay for Cross Correlation at Half Width at Half Maximum, Shafer Lab (AID 2284026);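 note: spontaneous network firing of rat primary cortical neurons on multiwell microelectrode arrays; percent change per well from pre-dose baseline in spike cross-correlogram half width; hits are a decrease in cross-correlogram half width relative to DMSO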
Procedure, shortened: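 Rat cortical neuron cultures on microelectrode arrays were equilibrated 20 min at 37 C, recorded 40 min at baseline, then 40 min after compound addition (0.03-40 uM, ≥3 wells). Spikes were detected at 8x rms noise after 300-5000 Hz band-pass filtering.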

[16] = CCTE_Shafer_MEA_acute_synchrony_index: CCTE's Neural Acute Assay for Synchrony, Shafer Lab (AID 2284027);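 note: fitted for loss of signal so actives lower synchrony relative to DMSO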
Procedure, shortened: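 Readout is percent change in the unitless network synchrony index (0 low, 1 high) between a 40-min baseline and a 40-min recording in compound. Cultures were primary rat cortical neurons on MEAs, treated at 0.03-40 uM on DIV 13 or 15.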

[17] = CCTE_Harrill_HTTr_Apoptosis_MCF7: CCTE's 6-hour Apoptosis Assessment for the High-Throughput Transcriptomics (HTTr) Platform, in MCF-7 cells cultured in DMEM + 10% fetal bovine serum, Harrill Lab (AID 2284011)
Procedure, shortened: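 MCF-7 (DMEM + 10% FBS), 384-well; 8-pt dilution series, 6 h chemical exposure; caspase-3/7 activation via CellEvent Caspase 3/7 Green, HCI; bidirectional fit vs DMSO.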

[18] = CCTE_Harrill_HTTr_CellCount_MCF7: CCTE's Cell Proliferation Assessment for the High-Throughput Transcriptomics (HTTr) Platform, Harrill Lab (AID 2284012; active = hit-call score of the fitted dose curve at least 0.9, where 1 is the maximum;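 note: count of Hoechst-stained nuclei per well by high-content imaging in MCF-7 cells; cells exposed to compound for six hours; intended direction is loss of nuclei count meaning fewer cells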)
Procedure, shortened: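 Chemicals in eight-point dilution series are added to MCF-7 cells for six hours, nuclei are stained with Hoechst and imaged, and per-well nuclei counts are fitted in both directions relative to DMSO controls.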

[19] = CCTE_Shafer_MEA_dev_firing_rate_mean: CCTE's Neural Network Formation Assay for Mean Firing Rate, Shafer Lab (AID 2284031);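 note: AUC of well mean spike rate recorded on DIV 5 7 9 and 12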
Procedure, shortened: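 Rat primary cortical neurons were seeded on multielectrode arrays and treated from plating through day 12, with redosing at each feed. Spontaneous spiking was recorded four times; mean firing rate AUC was fitted downward against DMSO.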

[20] = CCTE_Shafer_MEA_dev_per_burst_spike_percent: CCTE's Neural Network Formation Assay for Percent of Spikes in a Burst, Shafer Lab (AID 2284032)
Procedure, shortened: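 Rat primary cortical neurons on 16-electrode MEA wells, dosed from plating day 0 for 12 days with renewal on DIV 5 and 9; spikes-in-bursts percentage averaged over bursting electrodes, collapsed as AUC across days 5, 7, 9, 12; loss direction versus DMSO.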

Measured: AC50

CN(C)CCCN
inactive: [1] | [2] | [3] | [4]

CC(C)(COC(=O)c1ccccc1)COC(=O)c1ccccc1
not listed: [1] | [2] | [3] | [4] | [17] | [18] | [19] | [20]
inactive: all other assays above

CC(C)=CCCC(C)CC=O (stereo unspecified)
inactive: [2] | [4]

CCCCCCCCCCCCCOS(=O)(=O)O
active: [2] 156 µM | [4] 96.3 µM

NCCNCCN
not listed: [1] | [3] | [4] | [17] | [18] | [19] | [20]
inactive: all other assays above

CCCCCCCCCCCCCC(=O)O
inactive: [17] | [1] | [2] | [3] | [4]

NCCCN1CCOCC1
inactive: [1] | [2] | [3] | [4]

c1ccc2c(c1)c1cccc3ccc4cccc2c4c31
inactive: [17] | [18] | [19] | [20]

CC1(C)[C@@H]2CC[C@@]1(C)[C@H](O)C2
inactive: [17] | [2] | [4]

O=C1C(c2[nH]c3ccc(S(=O)(=O)O)cc3c2O)=Nc2ccc(S(=O)(=O)O)cc21
inactive: [17] | [4]

CC[Si](OC(C)=O)(OC(C)=O)OC(C)=O
active: [5] 0.429 µM
not listed: [1] | [2] | [3] | [4] | [17] | [18] | [19] | [20]
inactive: all other assays above

OC[C@H]1O[C@H](O[C@]2(CCl)O[C@H](CCl)[C@@H](O)[C@@H]2O)[C@H](O)[C@@H](O)[C@H]1Cl
not listed: [1] | [2] | [3] | [4] | [17] | [18] | [19] | [20]
inactive: all other assays above

CCC(=O)OCc1ccccc1
active: [14] 0.00943 µM
not listed: [1] | [2] | [3] | [4] | [18] | [19] | [20]
inactive: all other assays above

O=C[C@@H](O)[C@H](O)[C@H](O)CO
inactive: [2] | [4]

O=C(Cl)c1cccc(C(=O)Cl)c1
inactive: [2]

CCCC1CCC(=O)O1 (stereo unspecified)
inactive: [2] | [4]

NC(=O)NC1NC(=O)NC1=O (stereo unspecified)
inactive: [17] | [4]

CCCCCOC(=O)CCC
inactive: [2]
